According to PubChem BioAssay AID1259325 (C. David Weaver Laboratory, Vanderbilt University, 2017):
Out of some 63,000 compounds screened, about 30 (0.05%) were called active. The rule behind the calls is not given here. The list is a sample of the results.

target: G protein-activated inward rectifier potassium channel 2 (Homo sapiens) (UniProt P48051); assay: activators of human GIRK2 potassium channels (AID 1259325); settings: HEK293-GIRK2 thallium flux, Thallos fluorescence, MPD
Sequence (P48051 whole entry, looked up): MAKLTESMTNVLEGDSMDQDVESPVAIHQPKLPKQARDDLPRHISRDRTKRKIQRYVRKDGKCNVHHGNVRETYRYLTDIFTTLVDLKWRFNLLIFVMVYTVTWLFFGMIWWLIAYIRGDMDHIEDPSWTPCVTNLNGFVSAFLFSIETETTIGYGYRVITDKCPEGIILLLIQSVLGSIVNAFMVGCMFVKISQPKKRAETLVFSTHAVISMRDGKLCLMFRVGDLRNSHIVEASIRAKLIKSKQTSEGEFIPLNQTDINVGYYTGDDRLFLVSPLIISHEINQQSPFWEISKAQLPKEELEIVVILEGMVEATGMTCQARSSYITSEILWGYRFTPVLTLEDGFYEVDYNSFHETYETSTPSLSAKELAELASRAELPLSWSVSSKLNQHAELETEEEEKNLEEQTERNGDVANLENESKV

outcome, inactive:
CCCCCn1c(=O)c2c(nc3n2CC(C)CN3c2ccc(Oc3ccccc3)cc2)n(C)c1=O (configuration not stated)
Cc1cc(C(=O)NCC#CCOc2ccc3c(c2)OCO3)c(C)o1
COc1cc(OC)cc(N(C)S(=O)(=O)c2ccsc2-c2nc(-c3cccc(C)c3)no2)c1
O=C(CSc1nnc(-c2ccc(Cl)cc2)c2ccccc12)N1CCOCC1
Cc1csc(SCC2CCN(S(=O)(=O)c3cccc(C(F)(F)F)c3)CC2)n1
CC(C)(C)OC(=O)COc1ccc2c(c1)O/C(=C\c1cc(Cl)cc3c1OCOC3)C2=O
Cc1nc(SCc2ccccc2)[nH]c(=O)c1CC(=O)Nc1ccc(C(C)C)cc1
Cc1ccc(S(=O)(=O)N(Cc2ccc(Cl)cc2)C(=O)N2CCN(C)CC2)cc1
COc1ccc(C)c2sc(N(CCCn3ccnc3)C(=O)/C=C/c3cccs3)nc12
CCC(C(=O)Nc1cc(F)ccc1F)n1cc(-c2nc(-c3cnccn3)no2)ccc1=O (configuration not stated)
COc1cc(NC(=O)Cn2cnc3c(-c4ccc(Cl)cc4)csc3c2=O)cc(OC)c1
COc1ccccc1OCC#CCNC(=O)c1cnccn1
Cc1cc(C)c2c(c1)c(=O)c1c(n2C)CCN(C(=O)Nc2cc(Cl)ccc2C)C1
COc1ccc(C2(CNC(=O)C3CCN(S(C)(=O)=O)CC3)CCOCC2)cc1
O=C(CSc1cc(C(F)(F)F)c2cc3c(cc2n1)OCO3)NCc1ccco1
O=C(Cc1ccc(NS(=O)(=O)c2c(F)cccc2F)cc1)NCc1cccs1
Cc1nn(-c2ncc(NC(=O)c3cccc4ccccc34)cn2)c(C)c1C
Cc1nc(C)c(-c2nnc(NC(=O)COc3cccc4c3OC(C)(C)C4)o2)s1
COc1ccc(F)cc1S(=O)(=O)N1CCN=C1c1ccccc1
O=C(CSCc1ccccc1)Nc1cnoc1
COc1ccc(Cn2cc(S(=O)(=O)N3CCCCC3)ccc2=O)cc1F
O=C(CC1CCCC1)N(CCc1cccs1)Cc1ccoc1
Cc1cc(SCC(=O)c2ccc3c(c2)OCO3)nc(C(C)C)n1
C=C(C)COc1ccc(-c2nc(N)nc(C(F)(F)F)c2-c2ccccc2OC)c(O)c1
CCOC(=O)C1CCc2sc(NC(=O)C3CCCN(Cc4nc(-c5cccnc5)no4)C3)nc21 (configuration not stated)
CCOC(=O)CN1CCC(c2nnc(-c3ccc(F)cc3)o2)CC1
CCOC(=O)c1cnn2ccc(NC(=O)C(c3ccccc3)c3ccccc3)cc12
O=C1CC(c2nc3ccccc3n2CCOc2ccccc2)CN1c1ccccc1 (configuration not stated)
COc1ccccc1N1CCN(CC(=O)N2CCN(S(C)(=O)=O)CC2)C1=O
COc1ccccc1NC(=O)CN1N=NC2C(=O)N(c3ccc(F)c(F)c3)C(=O)C21 (configuration not stated)
CCOc1ccc(C2C(C(=O)c3sc(C)nc3C)=C(O)C(=O)N2CCCN(C)C)cc1 (configuration not stated)
CN(C)C(CNC(=O)C1c2ccccc2Oc2ccccc21)c1cccn1C (configuration not stated)
CCCN(C)c1nccn2c(=O)n(CC(=O)Nc3cccc(CC)c3)nc12
CCOC(=O)c1ccc(NC(=O)Cn2ccn(Cc3ccc(Cl)cc3)c(=O)c2=O)cc1
Cc1nc(C)c(-c2ccc(=O)n(CCNC(=O)C3CCN(S(C)(=O)=O)CC3)n2)s1
O=C(c1ccc2c(c1)OCO2)N1CCC(CSc2ccccn2)CC1
COc1ccc(S(=O)(=O)N2CCCOC2CNC(=O)C(=O)NCc2ccc(C)cc2)cc1OC (configuration not stated)
Cn1c(=O)n(CCc2ccccc2)c(=O)c2c(N3CCN(C(=O)c4ccco4)CC3)ccnc21
COc1cccc(CSc2nc(C)c(CC(=O)NCc3cccs3)c(=O)[nH]2)c1
COc1ccc(NC(=O)CSc2nnc(C3CC(=O)N(c4ccc(C)cc4)C3)o2)cc1 (configuration not stated)
O=C(O)CCC/C=C\C[C@@H]1C(/C=C/[C@@H](O)COc2cccc(C(F)(F)F)c2)[C@H](O)C[C@@H]1O (some centres not stated)
O=C(CSc1ccc(-c2nc(-c3ccccc3)no2)cn1)NCc1ccc2c(c1)OCO2
CCCNC(=O)Cn1nc2c(c1NC(=O)COc1ccccc1F)CSC2
O=C(COc1ccc(Cl)cc1)Nc1ccc(N2CCCCS2(=O)=O)cc1
O=C1CC(C(=O)Nc2ccccc2Cl)n2c(nc3ccccc32)N1 (configuration not stated)
COCCNC(=O)c1[nH]c2ccccc2c1NC(=O)c1cccc(C)c1
COc1cc(/C=C2\Oc3c4c(cc(C)c3C2=O)OCN(C2CC2)C4)cc(OC)c1OC
CCc1ccc(NC(=O)NCCNc2cc(Nc3ccccn3)ncn2)cc1
Cc1cc(C)n(-c2cc(SCC(=O)N3CCCC3)ncn2)n1
COc1ccc(-c2ccc(C)c(NC(=O)c3cc4ccccc4oc3=O)c2)nn1
Cn1cccc(C(=O)Nc2ccc3c(c2)CCC(=O)N3)c1=O
O=C(CCn1c(=O)oc2ccc(Cl)cc21)N1CCN(c2ccccc2Cl)CC1
COc1cccc(OCc2nc3c(C)cccc3[nH]2)c1
CCC(C)c1ccc(Cn2c(CO)nc3ccccc32)cc1 (configuration not stated)
CC(=O)c1cccc(NC(=O)CCCn2cnc(-c3ccc(F)cc3)cc2=O)c1
COCCn1c(SCc2nc(-c3ccc(Cl)cc3)no2)nc2cc3c(cc2c1=O)OCO3
CCOc1cc(C(=O)Nc2ccc3c(c2)N(C(C)=O)CCC3)cc(OCC)c1OCC
Cn1cnnc1SCc1cc(=O)c(OCC(=O)NCc2ccco2)co1
COC(=O)c1[nH]c(C)c(C(O)=C2C(=O)C(=O)N(CCCN(C)C)C2c2cccs2)c1C (configuration not stated)
O=C(Nc1nc(-c2cc3ccccc3o2)cs1)c1ccc(S(=O)(=O)N2CCOCC2)cc1
Cc1ccnc(Nc2cc(NCCNC(=O)Nc3cccc(Cl)c3)ncn2)c1
COc1cccc(NC(=O)CSc2ncc(S(=O)(=O)c3ccc(Cl)cc3)c(=O)[nH]2)c1
O=S(=O)(Cc1nc(-c2cccc(Cl)c2)no1)c1ccccc1
O=S(=O)(c1ccccc1F)N(CCc1cccs1)Cc1ccoc1
COc1ccc(Nc2c(C(=O)N3CCCCC3)cnc3nc(C)ccc23)cc1OC
O=S(=O)(NCCC(O)c1ccoc1)c1ccc(F)c(Cl)c1 (configuration not stated)
COC(=O)c1ccc2c(=O)n(CCC(=O)NCCN3CCCc4ccccc43)c(=S)[nH]c2c1
Cc1nc2sc(C)c(C)n2c(=O)c1NC(=O)c1ccccc1C(F)(F)F
COC(=O)Nc1nc2c(s1)CN(C(=O)c1cccc(C#N)c1)CC2
COc1cc(NC(=O)c2cnccn2)ccc1N1CCCC1=O
Cc1nn(-c2ccccc2)c(C)c1N1CCN(S(=O)(=O)c2cccs2)CC1
Cn1cccc1C(=O)N1CCN(Cc2nncn2-c2ccccc2F)CC1
Cc1cn2c3c(=O)n(C/C=C/c4ccccc4)c(=O)n(C)c3nc2n1-c1ccccc1O
CCCCN(C)C(=O)c1cc2c(=O)n3ccccc3nc2n1CCCOC
COc1ccc(OC)c(S(=O)(=O)NCC(c2ccc(F)cc2)N2CCOCC2)c1 (configuration not stated)
CCOC(=O)c1cnn2ccc(NC(=O)c3cnn(-c4ccccc4)c3C)cc12
COc1ccc(C(O)CN2CCN(c3cccc(C)c3C)CC2)cc1 (configuration not stated)
Cc1cc(NC(=O)C2CCN(C(=O)C3(c4ccccc4)CCOCC3)CC2)no1
COc1cccc(C(=O)Oc2ccc(/C=C/c3ccccn3)cc2)c1
Nc1cc2cc(Br)ccc2cn1
COc1ncccc1C(=O)NCCn1nc(C2CC2)n(-c2ccccc2)c1=O
CCc1cc2c(=O)n(Cc3ccco3)c(SCc3cc(=O)[nH][nH]3)nc2s1
Cc1cc(N2CCN(CCO)CC2)n2nc(C(F)(F)F)c(-c3ccc(Cl)cc3)c2n1
CCOc1ccc(N(C)S(=O)(=O)c2ccsc2C(=O)NCCC2=CCCCC2)cc1
CCC(=O)Nc1cc(-c2ccco2)nn1-c1nc2c(c(=O)[nH]1)CCC2
O=C(CCC(=O)N1CC(c2nc(-c3cccs3)no2)C1)c1ccccc1
Cc1ccc(Cl)c(-n2nnc(C(=O)Nc3ccccc3Cl)c2C)c1
O=C(NCC(=O)N1CCN(c2cc(-n3cccc3)ncn2)CC1)c1ccccc1
O=C(Nc1ccc2c(c1)OCO2)Nc1ccccc1NC(=O)c1ccccc1F
O=S(=O)(NC1CCN(c2ccc(-c3ccccc3Cl)nn2)CC1)c1cccs1
O=C(CN1CCN(c2ccccc2F)C1=O)Nc1ccc(OC(F)(F)F)cc1
CCOC(=O)N1CCc2c(sc(NC(=O)c3ccc(C)c(C)c3)c2-c2nc3ccccc3s2)C1
Cc1nnc(NC(=O)C2CCN(c3ccc(-c4ccco4)nn3)CC2)s1
Cc1cc(-c2ccccc2)nc2cc(-c3nc(-c4cccs4)no3)nn12
CCCCCNC(=O)c1sc(-c2nnn(-c3ccc(F)cc3)c2C)nc1C
Cc1ccc2[nH]c3c(=O)n(CC(=O)N4CCN(c5cccc(C(F)(F)F)c5)CC4)cnc3c2c1
COc1ccc(NCCN2N=C(C)C(C)n3c2nc2c3c(=O)n(C)c(=O)n2C)cc1 (configuration not stated)
